In PubChem BioAssay AID720526 (National Center for Advancing Translational Sciences (NCATS), 2013):
Records with an inconclusive call do not appear. Calls of active or inactive are those of the source. Calls come from the whole dose curve; as a rule, active = well fitted activation curve with a large enough effect; inconclusive = small, poorly fitted or top-dose-only effect; inactive = no such curve, though single readings can be large or run the other way.

Test: qHTS Assay for NPC1 Promoter Activators: Hit Validation Using Renila Luciferase Read-Out for NPC1
Settings: Huh7 NPC1 promoter-luciferase reporter, luminescence, 24 h; series mostly up to 76.9 µM
Description: Niemann Pick Type C (NPC) is a rare neurodegenerative lipidosis that is characterized by lipid storage in the endosomal/lysosomal system. Treatment modalities for this devastating disease are currently non-existent due to the severe obstacles associated with accessing the central nervous system with proteins or genes. The majority of mutations causing NPC disease are missense mutations that are distributed throughout the length of the NPC1 protein, with the most prevalent being the I1061T allele. Although NPC1 mutant proteins may be functional, they are typically trapped in the ER due to misfolding. […] We have developed and optimized a cell based renilla luciferase reporter assay in 1536 well format for the identification of up-regulators of the mutant Rab9 promoter. This assay presents data on the validation of hits from the primary screen, which used a firefly luciferase read-out. NIH Chemical Genomics Center [NCGC] NIH Molecular Libraries Probe Production centers Network [MLPCN] MLPCN Grant: MH089375 Assay Submitter (PI): Yiannis A. Ioannou
Huh7 cells stably expressing NPC promoter-luciferase will be seeded at 1,500 cells/well in 5 uL in 1,536-well white opaque plates with 23 nL/well of compound in DMSO solution. The assay plates will be incubated at 37 deg C for 24 hours, after which 3 uL/well BriteLite plus luciferase detection reagent mixture (Perkin Elmer) will be added. Luminescence signal will be measured in a ViewLux plate reader (Perkin Elmer) after a 10 minute incubation at the room temperature.
Potency is the fitted concentration of half-maximal effect.

Potency, active:
CC(=O)c1c(C)[nH]c(C(=O)Nc2cccc(S(=O)(=O)N(C)C)c2)c1C 23.2 µM, Cc1ccc(S(=O)(=O)/N=C(/Nc2ccccn2)c2ccc(Cl)cc2)cc1 11.6 µM

Potency, inactive:
Cc1ccc(NC(=O)Nc2cccc3ccccc23)cc1, CCN(CC(=O)N(CC(C)C)c1c(N)n(CC(C)C)c(=O)[nH]c1=O)Cc1nc2ccccc2c(=O)[nH]1, CCN(CC)S(=O)(=O)c1ccc(NCc2ccccn2)nc1, CC1(C)CC(=O)c2c(O)c(-c3ccccc3)c(=O)n(-c3ccccc3)c2C1, COc1ccc(NC(=O)Nc2ccc(Cc3ccncc3)cc2)cc1OC, Cc1ccc(S(=O)(=O)N2CCN(c3cnn(C)c(=O)c3Cl)CC2)cc1, CN(C)C(=O)[C@H]1C[C@H]1[C@@H](O)[C@H](CO)NC(=O)[C@H](COCc1ccccc1)NC(=O)OC(C)(C)C, CCOC(=O)CSc1nc2cc3c(cc2cc1C#N)OCO3, O=C(/C=C/c1ccco1)NCC1OCCc2ccccc21 (stereo not given), O=C(Nc1ccc(-c2nc3cccnc3s2)cc1)c1ccc(Cl)nc1, O=C(CCCn1c(=O)oc2ccccc21)N1CCN(c2ccccn2)CC1, COc1ccc(-n2cc(-c3ccc(Cl)cc3)[nH]c2=S)cc1, COc1ccc(/C=C\C(=O)c2c(O)ccc3c(C)cc(=O)oc23)cc1OC, Cc1csc(NC(=O)CSc2nnc(-c3ccncc3)o2)n1, O=C(CCc1cccc(Cl)c1)NC1CCCN(Cc2ccccc2F)C1 (stereo not given), CCCCc1cc(=O)oc2cc(OCC(=O)N3CCOCC3)ccc12, O=S(=O)(c1cccs1)N1CCN(c2ncccn2)CC1, COc1ccc(NC(=S)NNC(=O)c2cccs2)cc1, CC(=O)Nc1ccc(-c2csc(Nc3ncccn3)n2)cc1, CC(C)C(NC(=O)c1ccc([N+](=O)[O-])cc1Cl)C(=O)N1CCCC1 (stereo not given), CCCCn1c(Nc2ccc(OC)cc2)nc2ccccc21, COCCNC(=O)C1CCC(CNS(=O)(=O)c2ccc(F)cc2)CC1 (stereo not given), O=C(CSc1nnc(-c2ccc([N+](=O)[O-])cc2)o1)Nc1ccccn1, CC1CCCN(C(=S)Nc2ccc(Nc3ccccc3)cc2)C1 (stereo not given), Cc1ccc(C)c(Nc2cc(C)nc3ncnn23)c1, CCCc1cc(C(=O)Nc2ccccc2SC)no1, O=C(C[N+]1(CC#Cc2ccccc2)CCCCC1)c1ccccc1, O=C(CSc1nnc(-c2ccccn2)o1)Nc1ccccc1Cl, CCCCCCC(=O)Nc1ccc(C(=O)N/N=C/c2cccnc2)cc1, Cc1ccc(C(=O)Nc2nnc(S(=O)(=O)N3CCOCC3)s2)cc1, CC1CC(C)CN(CC(=O)N2CCOCC2)C1 (stereo not given), COc1ccc(-c2noc(N3CCCC(C(=O)Nc4ccccc4F)C3)n2)cc1 (stereo not given), Cc1ccc2nc(NC(=O)CCn3cccc3)sc2c1, CCOc1cc(C(=O)N=c2sccn2C)ccc1OC(F)F, COC(=O)c1ccccc1S(=O)(=O)NNC(=O)Nc1ccccc1, O=[N+]([O-])c1cnccc1Nc1ccc(F)cc1, Cc1noc(/C=C/N(C)C)c1S(=O)(=O)N1CCCC(C(=O)N2CCCCC2)C1 (stereo not given), O=C(c1cccc(Oc2ccc([N+](=O)[O-])cc2)c1)N1CCOCC1
